# APE1 inh = blocks human APE1 abasic DNA cleavage. P27695. recombinant APE1, TAMRA/BHQ-2 abasic DNA cleavage fluorescence. Potency, µM (series often up to 65.8 µM), inactives show top-dose activity change, negative = inhibition, hits mostly inhibitors. 0.35% of 350,000 active;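 note: plate controls were vehicle for no effect and reference inhibitor for full effect; nearly all actives have a fitted effect of over 55% in size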
#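 Step 1: APE1 (0.75 nM) with compound, 15 min RT. Step 2: add 50 nM fluorophore/quencher THF duplex. Step 3: three fluorescence reads 60 s apart (525/598 nm); read 3 minus read 1 = reaction progress.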
# Pol kappa inh-1 = DNA polymerase kappa (human) inhibition; purified Pol kappa, fluorescent DNA synthesis assay, 10 min; Potency, µM (titrated, usually from 107 µM), for inactives: at the highest dose activity, negative = inhibition, most hits filed as inhibitors; 0.53% of 400,000 active; AID 588579; note: % is set by controls: 0 for no effect and ±100 for the full control effect
#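 Here, compound and 10 nM enzyme are combined for 15 min at room temperature; adding 50 nM substrate (final) starts DNA synthesis, tracked by fluorescence at 0 and 10 min against buffer-only wells.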
# GLS inh = inhibitors of human glutaminase (GLS); O94925; GLS enzymatic activity, qHTS titration; Potency, µM (series often up to 45.5 µM), without a hit: at the top dose activity change, negative = inhibition, actives largely listed as inhibitors; 0.21% of 410,000 active; AID 624170; note: % is set by controls: 0 for no effect and ±100 for the full control effect
#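 hKGA in 45 mM KH2PO4 (pH 8.2), 0.02% Tween-20 with compound, then 1mM L-Glutamine (stock as added) plus glutamate oxidase/HRP/Amplex red coupling mix. Fluorescence read initially and after 30 min at RT; signal change reflects glutamate formation.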
# POLB inh = blocks human DNA polymerase beta activity | P06746 | Pol beta primer extension/strand displacement, fluorescence kinetic | Potency, µM (top dose mostly 114 µM), for the others: top-dose activity change, negative = inhibition, actives largely listed as inhibitors | 1.3% of 340,000 active; note: % is set by controls: 0 for no effect and ±100 for the full control effect
#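 Enzyme-only controls used 10 nM Pol beta; buffer lacking enzyme served as negative control. Compound preincubated 15 min, then 50 nM substrate added; 0 and 10 min reads at room temperature.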
# POLI inh = inhibitors of human DNA polymerase iota; Q9UNA4; Pol iota fluorescent replication assay, 10 min; Potency, µM (series often up to 115 µM), inactives show at the top dose activity, negative = inhibition, most hits filed as inhibitors; 1% of 390,000 active; AID 588590
#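 Pol iota at 10 nM preincubated 15 min with compounds at room temperature; reaction started with fluorescent substrate, 50 nM final. Fluorescence read kinetically at 0 and 10 min; buffer-only wells as negative control.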
# Pol eta inh-1 = inhibitors of human DNA polymerase eta | Q9Y253 | 1.2% of 390,000 active | recombinant Pol eta, fluorescent DNA replication assay | Potency, µM (doses to about 114 µM), for inactives: top-dose activity change, negative = inhibition, most hits filed as inhibitors; note: % is set by controls: 0 for no effect and ±100 for the full control effect
# Target sequence (Q9Y253 whole entry, looked up): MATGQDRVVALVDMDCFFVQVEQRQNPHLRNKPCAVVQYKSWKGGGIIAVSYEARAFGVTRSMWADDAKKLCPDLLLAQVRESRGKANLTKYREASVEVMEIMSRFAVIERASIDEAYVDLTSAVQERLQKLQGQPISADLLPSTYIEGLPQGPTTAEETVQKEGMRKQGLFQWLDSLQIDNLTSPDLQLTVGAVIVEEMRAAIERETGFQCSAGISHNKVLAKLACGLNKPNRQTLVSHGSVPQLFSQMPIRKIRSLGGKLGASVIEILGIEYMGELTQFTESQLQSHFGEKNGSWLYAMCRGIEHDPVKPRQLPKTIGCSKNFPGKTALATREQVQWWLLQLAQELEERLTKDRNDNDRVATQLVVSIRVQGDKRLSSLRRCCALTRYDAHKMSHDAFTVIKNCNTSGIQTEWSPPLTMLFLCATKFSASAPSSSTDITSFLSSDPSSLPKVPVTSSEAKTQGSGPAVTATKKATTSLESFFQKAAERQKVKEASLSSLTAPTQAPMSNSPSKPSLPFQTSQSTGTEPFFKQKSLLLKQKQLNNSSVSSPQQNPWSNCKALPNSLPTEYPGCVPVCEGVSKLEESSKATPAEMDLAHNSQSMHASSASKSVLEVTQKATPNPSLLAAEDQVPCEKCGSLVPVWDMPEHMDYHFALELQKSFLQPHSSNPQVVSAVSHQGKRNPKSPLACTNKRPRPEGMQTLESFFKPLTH
#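 Pol eta at 10 nM preincubated with compounds 15 min at room temperature; reaction started with fluorescent substrate (50 nM final) and read kinetically at 0 and 10 min.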
# Pol kappa inh-2 = Pol kappa (human) inhibition, cherry-pick confirmation; 76% of 920 active; shares compounds with Pol eta inh-1; purified Pol-kappa, fluorescent strand-displacement substrate; Potency, µM, usual class: inhibitors; AID 720501
# Pol eta inh-2 = confirmation of human DNA polymerase eta inhibitors; shares compounds with Pol eta inh-1; AID 720502; Potency, µM, most hits filed as inhibitors; Pol eta primer extension, TAMRA/BHQ fluorescence, 10 min; 64% of 2,600 active
# The depositor's hits bear a star; ? = inconclusive; nt = not tested or not shown; [ ] = dose if it differs, or a comment. Only some compounds are listed: those with a hit (about 2.4% of all), similar ones and a draw of the others. Calls come from the whole dose curve; as a rule, active = well fitted curve in the direction sought with a large enough effect; inconclusive = small, poorly fitted or top-dose-only effect, or another doubt; inactive = no such curve, though single readings can be large; an effect the other way counts as inactive or inconclusive. Potency is the fitted concentration of half-maximal effect.
SMILES,APE1 inh,Pol kappa inh-1,GLS inh,POLB inh,POLI inh,Pol eta inh-1,Pol eta inh-2,others
COc1c(O)cc2c(c1O)C1OC(CO)C(O)C(O)C1OC2=O (stereo unspecified),0.2%,-1.4%,27.5%,nt,17.6%,-15.7%,nt,
C(=C\c1nc2ccccc2s1)/c1ccc2c(c1)OCO2,nt,-0.3%,nt,nt,0.6%,nt,nt,
Cc1cc(NCc2ccc(F)cc2)nc2cc(Cl)ccc12,37.4%,-18.3%,-7.3%,15.2%,-2.3%,-23.7%,nt,
O=C(CSc1nnnn1-c1ccc(O)cc1)NC1CCCCC1,-14.0%,-18.2%,?,8.7%,57.7%,-24.7%,nt,
COc1ccc(C2=Nn3c(nnc3-c3ccccc3Cl)SC2)cc1OC1CCOC1 (stereo unspecified),23.1%,-21.5%,-0.6%,nt,-12.5%,-6.9%,nt,Pol kappa inh-2=8.44*
Cc1cccc(C)c1NC(=O)CCN1C(=O)C2C3CCC(C3)C2C1=O (stereo unspecified),-1.7%,-3.3%,-2.2%,18.5%,-0.8%,-15.0%,nt,
CC(=O)c1c(C)oc2ccc(NS(=O)(=O)c3ccc(C)cc3)cc12,-2.4%[12.4 µM],-6.9%,-7.9%,14.0%,13.0%,-17.8%,nt,
Cc1ccc2nc(SCC(=O)Nc3ccc(F)cc3)nc(=O)n2c1,16.2%,-0.8%,-3.8%,nt,18.9%,-19.2%,nt,
Oc1ccc(/C=N/n2c(COc3ccccc3)n[nH]c2=S)cc1O,-10.2%,20µM*,?,6.31µM*,6.31µM*,?,16.9*,
O=C(CCN1C(=O)/C(=C\c2cccs2)SC1=S)Nc1ccc(C(=O)O)cc1,18.0%,?,5.7%,87.7%,?,56.2µM*,?,
CCOP(=O)(OCC)/C(=N/OC(=O)c1ccc(OC)cc1)C(N)=O,-9.2%,0.0%,-10.7%,7.5%,?,-17.2%,nt,
COc1ccc2c(c1)cc(C(=O)N/N=C/c1c(O)c(C(=O)O)cc3ccccc13)n2C,-36.5%,-22.1%,?,31.6µM*,?,39.8µM*,84.9*,Pol kappa inh-2=75.2*
COc1ccc(C(C)=O)cc1COc1ccccc1[N+](=O)[O-],1.8%,-9.0%,12.6%,-23.5%,7.3%,-0.4%,nt,
COc1cc(C2Nc3ccccc3-c3nnc(SCc4ccc(Cl)cc4)nc3O2)ccc1OCC(=O)O (stereo unspecified),nt,-25.9%,13.9%,?,5.0%,-8.3%,nt,
CC(C)(O)C#Cc1ccccc1C(=O)NC(CC(N)=O)C(=O)O (stereo unspecified),2.9%,-20.0%,6.2%,32.4%,-9.8%,-8.6%,nt,
CC1=CN2C(=N)/C(=C/c3ccc([N+](=O)[O-])o3)C(=O)N=C2S1,?,31.6µM*,-7.1%,17.8µM*,15.8µM*,3.98µM*,60.1*,
COc1ccc(C(=O)NNC(=O)Cc2coc3cc(OC)ccc23)cc1,-26.8%,?,26.2%,nt,?,20µM*,?,
CCCc1cc(=O)oc2cc(OCC(=O)NC(Cc3c[nH]c4ccc(O)cc34)C(=O)O)c(Cl)cc12 (stereo unspecified),-1.4%,?,?,-14.2%,?,39.8µM*,?,
COc1cc(/C=C2\NC(=S)NC2=O)ccc1OCc1cccc(C(=O)O)c1,-13.3%,?,-12.6%,?,?,22.4µM*,37.9*,Pol kappa inh-2=21.2*
O=C1Nc2cc(C(=O)NCCN3CCCCCC3)ccc2S/C1=C\c1ccccc1,20.2%,-5.9%,-1.5%,-10.4%,14.3%,-15.7%,nt,
COC(=O)C(C)N1C(=O)S/C(=C\c2ccc(-c3ccc(C(=O)O)cc3C)o2)C1=O (stereo unspecified),-7.8%,31.6µM*,?,39.8µM*,?,10µM*,42.6*,
O=C(O)c1ccccc1C(=O)c1ccc2oc(=O)[nH]c2c1,nt,?,-8.2%,nt,?,22.4µM*,37.9*,Pol kappa inh-2=?
CCCSc1ccc([C@@H]2[C@H]3C(=O)N(CC)C(=O)[C@H]3[C@]3(C(=O)OC)CCCCN23)cc1OC,-19.4%,-8.8%,2.0%,nt,?,-14.4%,nt,
O=C(O)COc1ccccc1/C=C1\SC(=S)N(NC(=O)c2ccccc2O)C1=O,14.6%,31.6µM*,54.5%,nt,7.08µM*,31.6µM*,?,Pol kappa inh-2=7.52*
CCn1cc(S(=O)(=O)CC(=O)Nc2cccc(C)c2)c2ccccc21,-1.8%,-6.5%,-3.0%,0.3%,12.7%,-6.7%,nt,
SMILES,APE1 inh,Pol kappa inh-1,GLS inh,POLB inh,POLI inh,Pol eta inh-1,Pol eta inh-2,others
CCNc1nc(NCC)n2c(SCC(=O)Nc3ccc(NC(C)=O)cc3)nnc2n1,?,?,60.9%,nt,?,39.8µM*,?,
Cc1ccc(S(=O)(=O)c2nc(-c3ccco3)oc2SCC(C)C)cc1,nt,0.6%,1.7%,-9.1%,-21.8%,-7.7%,nt,
CCN(CC)S(=O)(=O)c1ccc(-c2csc(C)n2)cc1,0.3%,1.5%,?,-13.3%,12.7%,-8.8%,nt,
c1csc(Cc2nn3c(-c4n[nH]c5c4CCC5)nnc3s2)c1,-1.5%,-33.1%,?,28.2µM*,?,11.2µM*,?,
CCOC(=O)Cc1ccc(NC(=O)c2ccc([N+](=O)[O-])cc2)cc1,-3.0%,-3.7%,1.3%,-3.2%,9.0%,-6.4%,nt,
CC(=O)Nc1c(O)nc(SCC(=O)Nc2nnc(SCc3ccccc3)s2)[nH]c1=O,14.1%,?,26.2%,-24.5%,25.1µM*,35.5µM*,?,
CN(C)c1ccc(/C=C/c2ccnc3ccccc23)cc1,nt,-7.7%,nt,nt,25.8%,nt,nt,
CN(C)c1ccc(/C=C/C(=O)c2ccccc2)cc1[N+](=O)[O-],-0.7%,-16.8%,3.8%,-28.4%,-1.1%,-13.0%,nt,
NC(=S)n1[nH]c(-c2ccc([N+](=O)[O-])cc2)c(N=Nc2ccccc2[N+](=O)[O-])c1=O,13.4%,-3.4%,-10.2%,15.8µM*,?,6.31µM*,nt,Pol kappa inh-2=8.44*
CSc1ccc(/C=C2\CCn3c2nc2cc(C(=O)O)ccc2c3=O)cc1,29.8%,-10.3%,98.1%,-1.7%,91.9%,50.1µM*,?,
O=[N+]([O-])c1ccc(C=NNc2ccc(S(=O)(=O)O)cc2)cc1,nt,-8.8%,-6.1%,nt,?,22.4µM*,47.8*,
CN(c1ccccc1)S(=O)(=O)c1cc(C(=O)OCC(=O)c2c(N)n(C)c(=O)n(C)c2=O)ccc1Cl,nt,-1.8%,-0.4%,nt,49.0%,-11.0%,nt,
COc1cc(NC(=S)NC(=O)c2ccc(C(C)(C)C)cc2)ccc1NC(=O)c1cccs1,-1.0%,-6.3%,16.9%,-2.5%,1.3%,-14.2%,nt,
O=C(O)/C=C/C(=O)Nc1ccc(C2(c3ccc(NC(=O)/C=C/C(=O)O)cc3)c3ccccc3-c3ccccc32)cc1,4.1%,-11.9%,-23.7%,50.1µM*,?,50.1µM*,?,

# Screening data (PubChem BioAssay)
